From PubChem BioAssay
C2C12 statin – suppressors of simvastatin-induced myotoxicity in C2C12 myotubes; ATP luminescence, 48 h; scaled: DMSO 0, geranylgeraniol control 100; rescue of ATP level, % at 7.49 µM; 0.78% of 330,000 active;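 active means mean ATP rescue above about 67%, or every replicate alone reaching that limit, limit read from the data, passing the limit was not always enough; inconclusive means no clear call, values can overlap the other calls; inactive means mean under the limit and some replicate under it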;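 further: myotubes were challenged with 10 µM simvastatin during compound exposure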
PvdQ inh – P. aeruginosa PvdQ acylase inhibition. inhibition, % at 10 µM. 0.063% of 340,000 active. purified PvdQ acylase, fluorescence plate reader. AID 488965; in the data active means inhibition above about 30%, passing the limit was not always enough; inconclusive means no clear call, values can overlap the other calls
miR122 inh – miR-122 inhibition in Huh7 cells; 0.3% of 340,000 active; activation (reporter increase), % at 12.5 µM; AID 602342; Huh7 miR-122 Renilla luciferase sensor, 48 h; neutral wells = 0, positive control = 100;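 active means mean replicate activation score at least 90 and every replicate individually at or above 90; inconclusive means only one of the two criteria met; inactive means neither criterion met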;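 further: higher luciferase means less miR-122 activity so hits act as miR-122 inhibitors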
DENV2 CPE rescue – inhibitors of DENV2 cytopathic effect | CPE inhibition, % at 9.99 µM | DENV2-infected cells, cytopathic effect rescue, plate reader | 1.7% of 350,000 active; in the data active means CPE inhibition above about 20%, passing the limit was not always enough; inconclusive means no clear call, values can overlap the other calls; tested in BHK-21 cells
PGC1a acetyl inh – PGC1a acetylation modulation, inhibitor mode; U2OS PGC1a acetylation, AlphaScreen anti-acetyl-lysine; with virally co-expressed GCN5 acetyltransferase; 0.17% of 350,000 active; inhibition, % at 15.6 µM;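 active means every replicate shows inhibition of at least 40%; inconclusive means mean inhibition at least 40% but some replicate below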
Numbers stand for hits; [ ] = another dose, or the depositor's remark. Hits are enriched below; roughly 2.2% of the tested compounds scored in any of these assays.

`O=C(Nc1nnc(C2CC2)s1)c1cc(-c2ccccc2)nn1-c1ccccc1` gave C2C12 statin 78, PvdQ inh inactive, miR122 inh inactive and PGC1a acetyl inh inactive.
CC1(C)Cc2c(C#N)c(SCCO)nc(N3CCOCC3)c2CO1 was read as C2C12 statin inactive, PvdQ inh inactive, miR122 inh inactive, DENV2 CPE rescue inactive and PGC1a acetyl inh inactive.
For O=S(=O)(c1cnc(Cl)c(Cl)c1)N1CCc2ccccc21 the results were C2C12 statin inactive, PvdQ inh inactive, miR122 inh inactive, DENV2 CPE rescue 57 and PGC1a acetyl inh inactive.
Screening CCOc1ccc2[nH]cc(S(=O)(=O)c3ccc(C)cc3)c(=O)c2c1 returned C2C12 statin inactive, PvdQ inh inactive, miR122 inh inactive, DENV2 CPE rescue 60 and PGC1a acetyl inh inactive.
Screening CN1CCCCN2[C@H](C1)[C@H](c1ccc(-c3ccc(F)cc3)cc1)[C@@H]2CO returned C2C12 statin inactive, miR122 inh inactive, DENV2 CPE rescue inconclusive and PGC1a acetyl inh inactive.
For CCc1ccccc1NC(=O)CN1CCN(C(=O)CN2C(=O)NC3(CCCCC3C)C2=O)CC1 (centres undefined) the results were C2C12 statin inactive, PvdQ inh inactive, miR122 inh inactive, DENV2 CPE rescue inactive and PGC1a acetyl inh inactive.
For Cc1cccc(S(=O)(=O)NC2CCCCCCC2)c1 the results were C2C12 statin inactive, PvdQ inh inactive, miR122 inh 158.8, DENV2 CPE rescue inactive and PGC1a acetyl inh inactive.
For NCC[C@@H]1CC[C@@H](NC(=O)C2CCCC2)[C@@H](CO)O1 the results were C2C12 statin inactive, miR122 inh inactive, DENV2 CPE rescue 36 and PGC1a acetyl inh inactive.
COCC(=O)N1CCCCN2[C@H](C1)[C@H](c1ccc(C#Cc3ccccc3)cc1)[C@@H]2CO was read as C2C12 statin inactive, miR122 inh inactive, DENV2 CPE rescue 40 and PGC1a acetyl inh inactive.
`Cc1ccc(S(=O)(=O)N(C)[C@H]2C[C@H]3c4cc(-c5ccc6c(c5)OCO6)ccc4CCN3C[C@H]2[C@H](C)O)cc1` gave DENV2 CPE rescue 32.
`CCOC(=O)N1C=CC=C[C@@H]2[C@@H](N3C(=O)c4ccccc4C3=O)C(=O)N21` gave PvdQ inh inactive and DENV2 CPE rescue 62.8.
For O=C(C[C@@H]1CC[C@@H]2[C@H](COC[C@@H](O)CN2CC2CCCC2)O1)NCc1ccc(Cl)cc1 the results were DENV2 CPE rescue inactive.
`O=C(C1=C[C@@H](C2CCCCC2)C[C@@H](OCc2ccc(CO)cc2)O1)N1CCOCC1` gave C2C12 statin inactive, PvdQ inh inactive, miR122 inh inactive, DENV2 CPE rescue inactive and PGC1a acetyl inh inactive.
Screening O=C(Nc1nc(-c2ccccc2)cs1)c1ccc(S(=O)(=O)N2CCc3ccccc32)cc1 returned C2C12 statin inactive, PvdQ inh inactive, miR122 inh inactive, DENV2 CPE rescue inconclusive and PGC1a acetyl inh inactive.
`Cc1noc(C)c1S(=O)(=O)N(C)C[C@@H]1OCCCC[C@@H](C)Oc2ccc(NC(=O)CCCN(C)C)cc2C(=O)N([C@H](C)CO)C[C@H]1C` gave miR122 inh inactive, DENV2 CPE rescue inactive and PGC1a acetyl inh inactive.
C#CCOCCOCCOCCNc1nc(OC)nc(N2CCN(C(=O)[C@H](CCC(=O)O)n3cc(C(N)CO)nn3)CC2)n1 (some centres undefined) was read as C2C12 statin inactive, PvdQ inh inactive, miR122 inh inactive, DENV2 CPE rescue 23 and PGC1a acetyl inh inactive.
`C[C@H](CO)N1C[C@H](C)[C@H](CN(C)Cc2ccccc2)Oc2ccc(NS(=O)(=O)c3ccc(Cl)cc3)cc2CC1=O` gave C2C12 statin inactive, miR122 inh inactive and DENV2 CPE rescue 28.
Screening Cc1ccc(S(=O)(=O)Nc2cccc3c2O[C@@H](CN(C)Cc2ccc(C(F)(F)F)cc2)[C@H](C)CN([C@@H](C)CO)C3=O)cc1 returned C2C12 statin 78, miR122 inh inactive, DENV2 CPE rescue inactive and PGC1a acetyl inh inactive.
CCCN1CN(Cc2ccco2)c2nc3ccccc3n2C1 was read as C2C12 statin 89, PvdQ inh inactive, miR122 inh inactive and PGC1a acetyl inh inactive.
`O=C(C[C@H]1CC[C@@H](NC(=O)Nc2cccc(F)c2)[C@H](CO)O1)NCC1CCCCC1` gave C2C12 statin inactive, DENV2 CPE rescue inactive and PGC1a acetyl inh inactive.
For CNC[C@H]1Oc2c(NS(=O)(=O)c3ccc(Cl)cc3)cccc2C(=O)N([C@@H](C)CO)C[C@@H]1C the results were C2C12 statin inactive, miR122 inh inactive, DENV2 CPE rescue 94 and PGC1a acetyl inh inactive.
CS(=O)(=O)N1CC2(C1)[C@H](c1ccccc1)[C@H](CO)N2CC1CC1 was read as DENV2 CPE rescue inactive and PGC1a acetyl inh inactive.
`Cc1ccc(S(=O)(=O)N(C)C[C@@H]2Oc3ncc(-c4ccccc4)cc3C(=O)N([C@@H](C)CO)C[C@H]2C)cc1` gave C2C12 statin inactive, miR122 inh inactive, DENV2 CPE rescue inactive and PGC1a acetyl inh inactive.
Screening CCCNC(=O)C[C@@H]1C[C@@H]2c3cc(NS(=O)(=O)c4ccc(F)cc4)ccc3O[C@@H]2[C@H](CO)O1 returned C2C12 statin inactive, miR122 inh inactive, DENV2 CPE rescue inactive and PGC1a acetyl inh inactive.
For COC(=O)CN1C(=O)C(C)(C)Oc2ccc(C(=O)Nc3ccccc3F)cc21 the results were C2C12 statin inactive, PvdQ inh inactive and DENV2 CPE rescue inconclusive.
CCC(=O)Nc1c(C#N)c2nc3ccccc3nc2n1C1CCCCC1 was read as PvdQ inh inactive.
Screening C[C@@H]1CN([C@H](C)CO)C(=O)c2cc(C#Cc3cccnc3)cnc2O[C@@H]1CN(C)C returned C2C12 statin inactive, miR122 inh inactive, DENV2 CPE rescue inactive and PGC1a acetyl inh inactive.
`CSc1nc2ccc(S(=O)(=O)N3CCCCC3)cc2s1` gave C2C12 statin inactive, PvdQ inh inactive, miR122 inh inactive and PGC1a acetyl inh inactive.
O=C(CN(C1CCCCC1)S(=O)(=O)c1ccc(F)cc1)NCCCO was read as C2C12 statin inactive, PvdQ inh inactive, miR122 inh inactive and PGC1a acetyl inh inactive.
COc1ccc(S(=O)(=O)Nc2cccc3c2O[C@@H](CN(C)C(=O)Nc2c(C)noc2C)[C@@H](C)CN([C@@H](C)CO)C3=O)cc1 was read as C2C12 statin inactive, miR122 inh inactive, DENV2 CPE rescue 26 and PGC1a acetyl inh inactive.
Screening C[C@H]1CN([C@@H](C)CO)C(=O)Cc2cc(NC(=O)CCCCCC(=O)Nc3ccccc3N)ccc2O[C@@H]1CN(C)S(=O)(=O)c1ccccc1 returned C2C12 statin inactive, miR122 inh inactive, DENV2 CPE rescue 79 and PGC1a acetyl inh inactive.
Screening C[C@H](CO)N1C[C@H](C)[C@@H](CN(C)C(=O)CN(C)C)Oc2ncc(C#Cc3cccnc3)cc2C1=O returned C2C12 statin inactive, miR122 inh inactive, DENV2 CPE rescue inactive and PGC1a acetyl inh inactive.
COc1ccc(S(=O)(=O)Nc2ccc3c(c2)C(=O)N([C@@H](C)CO)C[C@@H](C)[C@H](CN(C)S(=O)(=O)c2ccc(Cl)cc2)O3)cc1 was read as C2C12 statin inactive, miR122 inh inactive, DENV2 CPE rescue 85 and PGC1a acetyl inh inactive.
